Reference: PubChem BioAssay (Tox21)
Inconclusive results are not listed. Entries that show only a call come without a potency. Active and inactive are the calls of the source. The call rests on the fitted dose curve; in most records, active means well fitted cell-killing curve with a large enough effect in the repeat runs; inconclusive means weak or mixed curves, or effect the other way; inactive means flat fitted curve, though single readings scatter.

test: qHTS assay to identify small molecule antagonists of the estrogen receptor alpha (ER-alpha) signaling pathway using the BG1 cell line in the presence of 0.1 nM 17-beta-estradiol - cell viability counter screen (AID 1259241); conditions: VM7Luc4E2 (BG1) viability, CellTiter-Fluor protease, 22 h, 0.1 nM estradiol agonist added; series mostly up to 92.4 µM; further: nearly all actives have a fitted effect of over 40% in size
Excerpt: National Center for Advancing Translational Sciences [NCATS]
NIH Chemical Genomics Center [NCGC]
U.S. Environmental Protection Agency [EPA]
National Institutes of Environmental Health Sciences [NIEHS]
National Toxicology Program [NTP]
U.S. Food and Drug Administration [FDA]
Estrogen receptor (ER), a member of the nuclear hormone receptor plays an important role in development, metabolic homeostasis and reproduction. Two subtypes of ER, ER-alpha and ER-beta, have similar expression patterns with some uniqueness in both types. Endocrine disrupting chemicals (EDCs) and their interactions with steroid hormone receptors like ER causes disruption of normal endocrine function. Therefore, it is important to understand the effect of environmental chemicals in ER signaling pathway. For identifying ER antagonists, VM7Luc4E2 cell line was used to screen against Tox21 compound libraries.
VM7Luc4E2 cell line (provided by Denison MS, University of California) endogenously express full-length ER-alpha and is stably transfected with a plasmid containing four estrogen responsive elements (ERE) upstream of a luciferase reporter gene. The current screening for identification of ER-alpha inhibitors against Tox21 compound libraries used lower concentration (0.1 nM) of 17beta-Estradiol as a stimulator. The cytotoxicity of the Tox21 compound libraries against VM7Luc4E2 cell line was tested by measuring live-cell protease activity using CellTiter-Fluor assay in the same wells.
Tox21 Assay Protocol Summary:
VM7Luc4E2 cells were cultured in phenol red free assay medium containing 10% charcoal stripped FBS for 5 days prior to the assay. The cells were dispensed at 4,000 cells/well in 4 uL of assay medium into white wall/solid-bottom 1536-well plates (Corning Life Sciences, Corning, NY) using a Multidrop Combi (ThermoFisher Scientific, Waltham, MA) dispenser. After the assay plates were incubated at 37C and 5% CO2 for 24 hr, 23 nL of compounds dissolved in DMSO, positive controls or DMSO only was transferred to the assay plates by a Pintool station (Kalypsys, San Diego, CA). The transfer of compounds was followed by the addition of 1 uL of 0.1 nM (final concentration) agonist (17beta-Estradiol)/assay medium using a Flying Reagent Dispenser (FRD, Aurora Discovery, San Diego, CA). The plates were incubated at 37C and 5% CO2 for 22 hr. For cytotoxicity assay, 1 uL of CellTiter-Fluor reagent (Promega Corporation, Madison, WI) was added to each well using the FRD and after 30 min incubation at 37C and 5% CO2, The fluorescence intensity was measured using ViewLux plate reader (PerkinElmer, Shelton, CT).
Potency means the concentration at half of the fitted maximal effect.

**Q.** For `CCCCCCCCCCCCCCCC(=O)OCC`, which Potency is on record?
**A.** inactive

**Q.** For `O=C1OC[C@H](Cc2cccc(O)c2)[C@H]1Cc1cccc(O)c1`, which Potency is on record?
**A.** inactive

**Q.** Which Potency does the source give for `CC(C)N(C)C` here?
**A.** inactive

**Q.** For `O=C1OC(=O)c2c(Br)c(Br)c(Br)c(Br)c21`, which Potency is on record?
**A.** inactive

**Q.** For `COc1ccc2nc(S(=O)Cc3ncc(C)c(OC)c3C)[nH]c2c1` (stereo not given), which Potency is on record?
**A.** inactive

**Q.** For `O=C(O)CO`, which Potency is on record?
**A.** inactive

**Q.** With `CC(C)(C)S` as the compound, how does the Potency read?
**A.** inactive

**Q.** With `CCN(Cc1cccc(S(=O)(=O)O)c1)c1ccc(C(=C2C=CC(=[N+](CC)Cc3cccc(S(=O)(=O)O)c3)C=C2)c2ccccc2S(=O)(=O)[O-])cc1` as the compound, how does the Potency read?
**A.** 19.4 µM (active)

**Q.** For `CNCc1ccc(NC(=O)c2c[nH]c3c2C(=O)CCC3)cc1`, which Potency is on record?
**A.** inactive

**Q.** Which Potency does the source give for `CCCCCCCCCCCCCCCCCC(=O)OCC(CC)CCCC` (stereo not given) here?
**A.** inactive

**Q.** Which Potency does the source give for `Oc1ccc2c(c1)Cc1ccccc1-2` here?
**A.** inactive

**Q.** With `NC(=O)CCCCC(N)=O` as the compound, how does the Potency read?
**A.** inactive

**Q.** Which Potency does the source give for `Cc1ccc(Nc2c(F)cccc2Cl)c(CC(=O)O)c1` here?
**A.** inactive

**Q.** For `CC1C(C)(C)C2=C(C(=O)CCC2)C1(C)C` (stereo not given), which Potency is on record?
**A.** inactive

**Q.** Which Potency does the source give for `COC(=O)c1sccc1S(N)(=O)=O` here?
**A.** inactive

**Q.** Which Potency does the source give for `CCN(CC)CC(=O)Nc1c(C)cccc1C(=O)OC` here?
**A.** inactive

**Q.** For `Cc1ccc(NC(=O)N(C)C)cc1NC(=O)N(C)C`, which Potency is on record?
**A.** inactive

**Q.** Which Potency does the source give for `COc1ccc(C)cc1` here?
**A.** inactive

**Q.** With `O=C(c1ccccc1)C1CCC1` as the compound, how does the Potency read?
**A.** inactive

**Q.** Which Potency does the source give for `O=C(NC(Cc1cc(=O)[nH]c2ccccc12)C(=O)O)c1ccc(Cl)cc1` (stereo not given) here?
**A.** inactive

**Q.** For `Cc1ccc2nc(N)[nH]c(=O)c2c1Sc1ccncc1`, which Potency is on record?
**A.** inactive

**Q.** For `CCCCCCCCCCCCCOS(=O)(=O)O`, which Potency is on record?
**A.** inactive

**Q.** Which Potency does the source give for `CNc1c2c(nn1C)CCCC2` here?
**A.** inactive

**Q.** With `CC(CN(CCN(CC(C)OCCO)CC(C)OCCO)CC(C)OCCO)OCCO` (stereo not given) as the compound, how does the Potency read?
**A.** inactive

**Q.** Which Potency does the source give for `ClC1=C(Cl)C1(Cl)Cl` here?
**A.** inactive

**Q.** Which Potency does the source give for `O=c1[nH]c2cc(C(F)(F)F)c(N3CCOCC3)cc2n(CP(=O)(O)O)c1=O` here?
**A.** inactive

**Q.** Which Potency does the source give for `CC(C)c1ccc(C#N)cc1` here?
**A.** inactive

**Q.** For `CC(=O)NCCO`, which Potency is on record?
**A.** inactive

**Q.** For `CCN(CC)CCOc1ccccc1C(=O)CCc1ccccc1`, which Potency is on record?
**A.** inactive

**Q.** Which Potency does the source give for `CC(C)COC(=O)COc1cc(Cl)c(Cl)cc1Cl` here?
**A.** inactive

**Q.** With `CCCCCCCCCCCCCC(=O)OCC(O)CO` (stereo not given) as the compound, how does the Potency read?
**A.** inactive

**Q.** Which Potency does the source give for `CC(C)(C)C1(CCc2ccc(Cl)cc2)CO1` (stereo not given) here?
**A.** inactive

**Q.** For `CC(=O)OCCC1CCCCC1`, which Potency is on record?
**A.** inactive

**Q.** For `CC1=C2[C@@H]([C@H](C)CC[C@H]2/C=C(\C)C(=O)O)[C@H](O)C1`, which Potency is on record?
**A.** inactive

**Q.** With `Cc1ccc(N(CCO)CCO)cc1` as the compound, how does the Potency read?
**A.** inactive

**Q.** For `CC(C)(C(=O)c1cccnc1)c1cccnc1`, which Potency is on record?
**A.** inactive

**Q.** With `CC(=O)C(=O)CC(C)C` as the compound, how does the Potency read?
**A.** inactive

**Q.** With `O=CNNC=O` as the compound, how does the Potency read?
**A.** inactive

**Q.** With `Cc1ccc2c(c1[N+](=O)[O-])C(=O)c1ccccc1C2=O` as the compound, how does the Potency read?
**A.** inactive

**Q.** Which Potency does the source give for `CCNc1nc(N)nc(Cl)n1` here?
**A.** inactive
